Laboratory results published in PubChem BioAssay (EPA / NIEHS).
Values joined by “and” are separate entries in the source; they are usually repeats but may differ in a detail not shown here. Identical values can stand only once. Records with an inconclusive call do not appear. The source holds several records for some structures; these can differ, active in one and inactive in another. Active and inactive are the calls of the source. How the source made its calls, unless noted: active means hit-call score of the fitted dose curve at least 0.9, where 1 is the maximum; inconclusive means response in the unintended direction; inactive means score below 0.9.

system: not listed separately; experiment: ATG_VDRE_CIS: Attagene CIS-FACTORIAL HepG2 Assay for human Vitamin D Receptor Element (VDRE) (AID 2282968; active means hit-call score of the fitted dose curve at least 0.9, where 1 is the maximum; inactive means score below 0.9); conditions: HepG2 VDRE cis-reporter transcription, actives raise or lower the signal
How it was run: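 RT-PCR/CE readout of reporter mRNA; HepG2, transient transfection, 24 h dosing; DMSO baseline; bidirectional analysis.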

Row | SMILES | outcome | AC50
1 | FC1CC(F)(F)C(F)(F)C1(F)F (stereo unspecified) | inactive | 
2 | C=C(C)C(=O)OCC(F)(F)C(F)(F)C(F)(F)F | inactive | 
3 | O=C(O)C(F)(F)C(F)(F)C(F)(F)C(F)(F)C(F)(F)C(F)(F)C(F)(F)C(F)(F)Cl |  | 49.3 µM (active) and 67.4 µM (active)
4 | CO[Si](OC)(c1ccccc1)c1ccccc1 | inactive | 
5 | C=C(C)C(=O)OCCC(F)(F)C(F)(F)C(F)(F)C(F)(F)C(F)(C(F)(F)F)C(F)(F)F | inactive | 
6 | CC(C)(C)c1ccc(OC2CCCCC2O)cc1 (stereo unspecified) |  | 26.8 µM (active)
7 | CC(C)=CCCC(C)CCOC(=O)C(C)C (stereo unspecified) | inactive | 
8 | O=S(=O)(OCC(F)F)C(F)(F)F | inactive | 
9 | FC(F)(F)C(F)(F)CNCC(F)(F)C(F)(F)F | inactive | 
10 | OCC(F)(F)C(F)(F)C(F)(F)C(F)(F)C(F)(F)C(F)F | inactive | 
11 | CN(C)Cc1ccccc1O | inactive | 
12 | CC(C)OC(=O)c1ccccc1C(=O)OC(C)C |  | 14.2 µM (active)
13 | O=C(O)C(F)(OC(F)(F)C(F)(OC(F)(F)C(F)(F)C(F)(F)F)C(F)(F)F)C(F)(F)F (stereo unspecified) | inactive | 
14 | C(=C(c1ccccc1)c1ccccc1)c1ccccc1 | inactive | 
15 | OCCCC(F)(F)C(F)(F)C(F)(F)C(F)(F)C(F)(F)C(F)(F)C(F)(F)F | inactive | 150 µM (active)
16 | c1ccc(-c2ccccc2-c2ccccc2)cc1 | inactive | 
17 | FC(F)(F)C(F)(F)C(F)(F)C(F)(F)CCI | inactive | 

Row | SMILES | outcome | AC50
18 | O=C(C=Cc1ccccc1)OCC=Cc1ccccc1 | inactive | 
19 | N=C(N)C(F)(F)C(F)(F)C(F)(F)C(F)(F)C(F)(F)C(F)(F)C(F)(F)F | inactive | 
20 | CCCCCCOC(=O)c1ccccc1 | inactive | 
21 | O=C(O)C(F)(F)C(F)(F)C(F)(F)C(F)(F)C(F)(F)C(F)(F)C(F)(F)C(F)(F)C(F)(F)C(F)(F)C(F)(F)C(F)(F)F | inactive | 
22 | CCCCOCCOCCOC(=O)CCCCC(=O)OCCOCCOCCCC | inactive | 
23 | CCN(CC)c1ccc2c(C)cc(=O)oc2c1 |  | 9.28 µM (active)
24 | C=CC(=O)OCC(F)(F)C(F)(F)C(F)(F)C(F)(F)COC(=O)C=C |  | 50 µM (active)
25 | CC(Cc1ccc(O)c(O)c1)C(C)Cc1ccc(O)c(O)c1 (stereo unspecified) |  | 5.93 µM (active)
26 | CCCCCCOC(=O)c1ccccc1O | inactive | 
27 | FC(F)(I)C(F)(F)C(F)(F)C(F)(F)I | inactive | 
28 | C=CC(F)(F)C(F)(F)C(F)(F)C(F)(F)C(F)(F)C(F)(F)C(F)(F)C(F)(F)F | inactive | 
29 | CCC(=O)OCCc1ccccc1 | inactive | 
30 | OC[C@@H](O)[C@@H](O)[C@H](O)[C@@H](O)CO | inactive | 
31 | CCCCCCCOC(=O)c1ccccc1C(=O)OCCCCCCC | inactive | 
32 | Nc1cc(Cl)c(N)c(Cl)c1 | inactive | 
33 | C1COCCN1 | inactive | 

target: Nuclear receptor subfamily 1 group I member 3 (Homo sapiens) (UniProt Q14994); experiment: ATG_CAR_TRANS: Attagene TRANS-FACTORIAL HepG2 Assay for human Constitutive Androstane Receptor (CAR) (AID 2282969); conditions: HepG2 Attagene TRANS-FACTORIAL CAR reporter;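 further: activators raise reporter mRNA above DMSO so AC50 marks induction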
Sequence (Q14994 whole entry, looked up, the tested form may be a part): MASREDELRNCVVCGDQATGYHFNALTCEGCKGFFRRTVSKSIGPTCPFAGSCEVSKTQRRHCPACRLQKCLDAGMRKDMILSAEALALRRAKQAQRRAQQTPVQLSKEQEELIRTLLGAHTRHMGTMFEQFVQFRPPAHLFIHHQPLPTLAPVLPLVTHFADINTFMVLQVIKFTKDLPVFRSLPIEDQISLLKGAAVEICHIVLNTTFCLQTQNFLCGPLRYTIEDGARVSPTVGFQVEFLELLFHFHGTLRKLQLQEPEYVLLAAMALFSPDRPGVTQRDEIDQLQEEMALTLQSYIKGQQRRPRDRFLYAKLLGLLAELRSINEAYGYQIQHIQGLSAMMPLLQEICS
How it was run: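 HepG2 cells transiently transfected with multiplexed GAL4-UAS reporter units expressing chimeric NR-Gal4 proteins; compound exposure 24 h. Reporter mRNA measured by RT-PCR, 6-FAM labelling, HpaI digestion and capillary electrophoresis; gain-of-signal fitted against DMSO baseline.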

Row | SMILES | outcome
34 | FC1CC(F)(F)C(F)(F)C1(F)F (stereo unspecified) | inactive
35 | CO[Si](OC)(c1ccccc1)c1ccccc1 | inactive
36 | C=C(C)C(=O)OCCC(F)(F)C(F)(F)C(F)(F)C(F)(F)C(F)(C(F)(F)F)C(F)(F)F | inactive
37 | CC(C)(C)c1ccc(OC2CCCCC2O)cc1 (stereo unspecified) | inactive
38 | CC(C)=CCCC(C)CCOC(=O)C(C)C (stereo unspecified) | inactive
39 | FC(F)(F)C(F)(F)CNCC(F)(F)C(F)(F)F | inactive
40 | OCC(F)(F)C(F)(F)C(F)(F)C(F)(F)C(F)(F)C(F)F | inactive
41 | CN(C)Cc1ccccc1O | inactive
42 | CC(C)OC(=O)c1ccccc1C(=O)OC(C)C | inactive
43 | C(=C(c1ccccc1)c1ccccc1)c1ccccc1 | inactive
44 | c1ccc(-c2ccccc2-c2ccccc2)cc1 | inactive
45 | FC(F)(F)C(F)(F)C(F)(F)C(F)(F)CCI | inactive
46 | O=C(C=Cc1ccccc1)OCC=Cc1ccccc1 | inactive
47 | N=C(N)C(F)(F)C(F)(F)C(F)(F)C(F)(F)C(F)(F)C(F)(F)C(F)(F)F | inactive
48 | CCCCCCOC(=O)c1ccccc1 | inactive
49 | O=C(O)C(F)(F)C(F)(F)C(F)(F)C(F)(F)C(F)(F)C(F)(F)C(F)(F)C(F)(F)C(F)(F)C(F)(F)C(F)(F)C(F)(F)F | inactive
50 | CCCCOCCOCCOC(=O)CCCCC(=O)OCCOCCOCCCC | inactive
51 | CCN(CC)c1ccc2c(C)cc(=O)oc2c1 | inactive
52 | C=CC(=O)OCC(F)(F)C(F)(F)C(F)(F)C(F)(F)COC(=O)C=C | inactive
53 | CC(Cc1ccc(O)c(O)c1)C(C)Cc1ccc(O)c(O)c1 (stereo unspecified) | inactive
54 | CCCCCCOC(=O)c1ccccc1O | inactive
55 | FC(F)(I)C(F)(F)C(F)(F)C(F)(F)I | inactive
56 | CCC(=O)OCCc1ccccc1 | inactive
57 | CCCCCCCOC(=O)c1ccccc1C(=O)OCCCCCCC | inactive
58 | Nc1cc(Cl)c(N)c(Cl)c1 | inactive
59 | C1COCCN1 | inactive

target: Estrogen receptor (Homo sapiens) (UniProt P03372); experiment: ATG_ERa_TRANS: Attagene TRANS-FACTORIAL HepG2 Assay for human Estrogen Receptor alpha (ERa) (AID 2282970); conditions: HepG2 Attagene TRANS ERa GAL4 reporter, mRNA
Sequence (P03372 whole entry, looked up, the tested form may be a part): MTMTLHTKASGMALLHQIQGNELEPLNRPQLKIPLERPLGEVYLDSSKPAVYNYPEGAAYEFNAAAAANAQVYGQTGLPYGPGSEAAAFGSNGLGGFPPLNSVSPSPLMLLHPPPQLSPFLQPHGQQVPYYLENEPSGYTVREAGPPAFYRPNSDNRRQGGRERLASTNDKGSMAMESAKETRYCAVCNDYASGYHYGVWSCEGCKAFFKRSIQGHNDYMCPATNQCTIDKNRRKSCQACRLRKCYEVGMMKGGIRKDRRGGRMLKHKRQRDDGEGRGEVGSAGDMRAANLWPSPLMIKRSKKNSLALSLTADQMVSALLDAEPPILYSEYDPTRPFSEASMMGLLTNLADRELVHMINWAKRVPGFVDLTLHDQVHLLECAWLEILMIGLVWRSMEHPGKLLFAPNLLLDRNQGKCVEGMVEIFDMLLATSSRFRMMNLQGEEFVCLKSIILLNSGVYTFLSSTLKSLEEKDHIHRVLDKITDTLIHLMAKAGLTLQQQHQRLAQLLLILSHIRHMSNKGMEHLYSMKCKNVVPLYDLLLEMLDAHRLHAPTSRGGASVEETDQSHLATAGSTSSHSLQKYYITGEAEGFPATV
How it was run: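 Transactivation via ERa-Gal4 chimera in HepG2; 24 hour incubation; reporter mRNA detected by fluorescence RT-PCR and capillary electrophoresis.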

Row | SMILES | outcome | AC50
60 | FC1CC(F)(F)C(F)(F)C1(F)F (stereo unspecified) | inactive | 
61 | C=C(C)C(=O)OCC(F)(F)C(F)(F)C(F)(F)F | inactive | 30.7 µM (active)
62 | O=C(O)C(F)(F)C(F)(F)C(F)(F)C(F)(F)C(F)(F)C(F)(F)C(F)(F)C(F)(F)Cl |  | 27.2 µM (active) and 31.4 µM (active)
63 | Cc1ccc(S(=O)(=O)NCl)cc1 | inactive | 
64 | CO[Si](OC)(c1ccccc1)c1ccccc1 | inactive | 
65 | C=C(C)C(=O)OCCC(F)(F)C(F)(F)C(F)(F)C(F)(F)C(F)(C(F)(F)F)C(F)(F)F |  | 7.49 µM (active)
66 | CC(C)(C)c1ccc(OC2CCCCC2O)cc1 (stereo unspecified) | inactive | 
67 | CC(C)=CCCC(C)CCOC(=O)C(C)C (stereo unspecified) | inactive | 
68 | O=S(=O)(OCC(F)F)C(F)(F)F | inactive | 
69 | FC(F)(F)C(F)(F)CNCC(F)(F)C(F)(F)F | inactive | 
70 | OCC(F)(F)C(F)(F)C(F)(F)C(F)(F)C(F)(F)C(F)F |  | 5.4 µM (active)
71 | CN(C)Cc1ccccc1O | inactive | 
72 | CC(C)OC(=O)c1ccccc1C(=O)OC(C)C |  | 11.2 µM (active)
73 | O=C(O)C(F)(OC(F)(F)C(F)(OC(F)(F)C(F)(F)C(F)(F)F)C(F)(F)F)C(F)(F)F (stereo unspecified) | inactive | 18.4 µM (active)
74 | C(=C(c1ccccc1)c1ccccc1)c1ccccc1 |  | 0.0329 µM (active)
75 | OCCCC(F)(F)C(F)(F)C(F)(F)C(F)(F)C(F)(F)C(F)(F)C(F)(F)F |  | 13.7 µM (active) and 13.2 µM (active)
76 | c1ccc(-c2ccccc2-c2ccccc2)cc1 |  | 2.75 µM (active)

Row | SMILES | outcome | AC50
77 | FC(F)(F)C(F)(F)C(F)(F)C(F)(F)CCI |  | 13.6 µM (active)
78 | O=C(C=Cc1ccccc1)OCC=Cc1ccccc1 |  | 18 µM (active)
79 | N=C(N)C(F)(F)C(F)(F)C(F)(F)C(F)(F)C(F)(F)C(F)(F)C(F)(F)F |  | 40.6 µM (active)
80 | CCCCCCOC(=O)c1ccccc1 | inactive | 
81 | O=C(O)C(F)(F)C(F)(F)C(F)(F)C(F)(F)C(F)(F)C(F)(F)C(F)(F)C(F)(F)C(F)(F)C(F)(F)C(F)(F)C(F)(F)F | inactive | 
82 | CCCCOCCOCCOC(=O)CCCCC(=O)OCCOCCOCCCC | inactive | 
83 | CCN(CC)c1ccc2c(C)cc(=O)oc2c1 |  | 25.4 µM (active)
84 | C=CC(=O)OCC(F)(F)C(F)(F)C(F)(F)C(F)(F)COC(=O)C=C |  | 38.3 µM (active)
85 | CC(Cc1ccc(O)c(O)c1)C(C)Cc1ccc(O)c(O)c1 (stereo unspecified) |  | 9.13 µM (active)
86 | CCCCCCOC(=O)c1ccccc1O |  | 92.5 µM (active)
87 | FC(F)(I)C(F)(F)C(F)(F)C(F)(F)I |  | 0.299 µM (active)
88 | C=CC(F)(F)C(F)(F)C(F)(F)C(F)(F)C(F)(F)C(F)(F)C(F)(F)C(F)(F)F | inactive | 
89 | CCC(=O)OCCc1ccccc1 | inactive | 
90 | OC[C@@H](O)[C@@H](O)[C@H](O)[C@@H](O)CO |  | 26.2 µM (active)
91 | CCCCCCCOC(=O)c1ccccc1C(=O)OCCCCCCC | inactive | 
92 | Nc1cc(Cl)c(N)c(Cl)c1 | inactive | 
93 | C1COCCN1 | inactive | 
